From PubChem
A selection: hits, their analogues and other compounds. The true share with any hit is near 1.4%.
RAD54 branch: inhibitors of human RAD54 branch migration, primary screen, biochemical, fluorescence, single point; RAD54 Holliday junction branch migration, FAM/BHQ fluorescence; AID 602329, 2012; inhibition, % at 10.4 µM; DNA repair and recombination protein RAD54-like (Homo sapiens), Q92698; 360,000 compounds, 0.14% hits;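 active = mean normalized replicate activity at least 40 and at least half of replicates scoring 40 or more; inconclusive = only one of the two criteria met; inactive = mean below 40 and under half of replicates reaching 40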;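 note: inhibitors cause a drop in the FAM fluorescence signal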
PGC1a acetyl inh: inhibitors of PGC1a acetylation signal, primary screen, cell-based, U2OS, AlphaScreen, inhibitor mode; AID 651687, 2012; AlphaScreen anti-acetyl-lysine; with virally co-expressed GCN5 acetyltransferase; inhibition, % at 15.6 µM; 350,000 compounds, 0.17% hits;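 active = every replicate shows inhibition of at least 40%; inconclusive = mean inhibition at least 40% but some replicate below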
AF4-AF9 inh: inhibitors of AF4 peptide binding to AF9, primary screen, biochemical, AlphaScreen, biotin-AF4 peptide, FLAG-AF9, single point. Protein AF-9 (Homo sapiens), P42568. inhibition, % at 10 µM. 350,000 compounds, 0.47% hits;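 active = every replicate reaching a set inhibition limit, whatever the replicate mean, cut at about 25% in these data; inconclusive = mean inhibition reaches that limit but some replicates miss it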
INS-1E GSIS act: GLuc luminescence reporter in INS-1E cells, primary screen for activators of glucose-dependent secretion of insulin; 370,000 compounds, 0.61% hits; INS-1E GLuc reporter insulin secretion, 2-3 h; activation, % at 16.6 µM;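 active = lowest replicate activation of at least 40%, so every replicate reaches that level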
RAD52 anneal inh: RAD52 DNA annealing inhibitors, primary screen, biochemical, FRET, single point, set 2; DNA repair protein RAD52 homolog (Homo sapiens), P43351; recombinant RAD52 DNA annealing, FRET fluorescence; inhibition, % at 18.7 µM; 360,000 compounds, 0.46% hits;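 active = every replicate showing at least 50% inhibition; inconclusive = mean inhibition at least 50% but not in every replicate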
ERAP1 inh: human ERAP1 aminopeptidase inhibitors, primary screen, biochemical, single point, plate reader; recombinant ERAP1, Leu-AMC fluorescence, 60 min; inhibition, % at 10.7 µM; 340,000 compounds, 0.15% hits; AID 652197, 2013;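 active = mean replicate inhibition of at least 30%, or all replicates individually reaching that 30% level; inactive = mean below 30% and not every replicate reaching it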
Target sequence (Q9NZ08 whole entry, looked up): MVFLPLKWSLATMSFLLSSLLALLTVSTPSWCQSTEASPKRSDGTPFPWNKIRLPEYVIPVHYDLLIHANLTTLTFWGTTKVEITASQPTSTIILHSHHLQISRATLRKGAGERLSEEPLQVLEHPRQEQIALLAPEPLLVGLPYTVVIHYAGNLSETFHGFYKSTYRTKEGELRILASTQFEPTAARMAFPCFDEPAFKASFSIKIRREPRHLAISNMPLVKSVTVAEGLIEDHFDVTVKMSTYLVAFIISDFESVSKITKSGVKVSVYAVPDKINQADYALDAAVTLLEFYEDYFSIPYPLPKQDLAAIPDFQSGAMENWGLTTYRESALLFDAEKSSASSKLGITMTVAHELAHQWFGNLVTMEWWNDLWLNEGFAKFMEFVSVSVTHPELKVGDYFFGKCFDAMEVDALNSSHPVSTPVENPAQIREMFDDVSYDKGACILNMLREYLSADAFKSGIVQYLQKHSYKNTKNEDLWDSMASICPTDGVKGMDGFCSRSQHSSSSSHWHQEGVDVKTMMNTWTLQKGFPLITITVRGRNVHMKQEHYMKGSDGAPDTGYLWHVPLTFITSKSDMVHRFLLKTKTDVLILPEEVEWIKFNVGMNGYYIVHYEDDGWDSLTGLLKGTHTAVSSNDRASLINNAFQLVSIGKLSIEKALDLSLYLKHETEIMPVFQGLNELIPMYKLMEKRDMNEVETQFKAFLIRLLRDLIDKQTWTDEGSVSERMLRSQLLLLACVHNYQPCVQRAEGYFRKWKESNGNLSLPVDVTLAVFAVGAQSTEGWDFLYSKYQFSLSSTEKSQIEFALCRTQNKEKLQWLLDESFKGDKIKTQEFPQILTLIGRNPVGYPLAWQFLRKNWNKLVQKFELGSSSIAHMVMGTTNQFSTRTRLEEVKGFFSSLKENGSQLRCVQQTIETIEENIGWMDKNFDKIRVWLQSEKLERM
Large screens that a line does not name were inactive; ! = not confirmed by another sample.

Cc1ncc(CO)c(/C=N/NC(=O)c2ccc(O)cc2)c1O	none (no result: AF4-AF9 inh, RAD52 anneal inh, ERAP1 inh)
O=C(O)C(=Cc1ccccc1)Cc1ccccc1	INS-1E GSIS act 41
COCCN(C(=O)COC(=O)/C=C/c1cccs1)c1c(N)n(Cc2ccccc2)c(=O)[nH]c1=O	none (no result: PGC1a acetyl inh)
COc1ccc2c3c(n(C)c2c1)[C@@H](CO)N(C(=O)Cc1ccccc1)CC31CCN(C)CC1	none (no result: RAD54 branch)
CC[C@H]1CC=CC[C@H](C)Oc2ccccc2C(=O)N(C)[C@H](C(C)C)C(=O)N1 (mixture of isomers)	none (no result: RAD54 branch, PGC1a acetyl inh, AF4-AF9 inh, RAD52 anneal inh, ERAP1 inh)
C[C@H]1CN([C@@H](C)CO)C(=O)c2cc(C#CC(C)(C)O)cnc2O[C@@H]1CN(C)C(=O)C1CCC1	PGC1a acetyl inh 100.7
C=C1C(=O)[C@]23C[C@H]1CC[C@H]2[C@]1(C)[C@@H](OC(C)=O)CC[C@@](C)(C(=O)OC)[C@H]1C[C@@H]3OC(C)=O	PGC1a acetyl inh 94
Cc1ccc(S(=O)(=O)N2C[C@H](O)COC[C@H]3O[C@@H](CC(=O)N[C@H]4CCN(Cc5ccccc5)C4)CC[C@@H]32)cc1	none
CC1CCc2cc(F)cc3c(=O)c(C(=O)O)cn1c23 (stereo not drawn)	ERAP1 inh 38 (no result: PGC1a acetyl inh, INS-1E GSIS act)
COc1ccccc1NC(=O)N1CCCCN2[C@H](CO)[C@@H](c3ccc(C#CC4CC4)cc3)[C@H]2C1	AF4-AF9 inh 25 (no result: RAD54 branch, PGC1a acetyl inh, INS-1E GSIS act)
Nc1nc(N)nc(-c2cccc([N+](=O)[O-])c2)n1	INS-1E GSIS act 59.7
COc1ccc(NC(=O)N(C)C[C@@H]2Oc3c(NC(=O)Nc4ccc(C(F)(F)F)cc4)cccc3C(=O)N([C@H](C)CO)C[C@@H]2C)cc1	none (no result: RAD54 branch, AF4-AF9 inh, RAD52 anneal inh, ERAP1 inh)
Cc1ccc(S(=O)(=O)N[C@@H]2CC[C@H](CCNC(=O)c3ccccc3F)O[C@H]2CO)cc1	none
C[C@@H]1CCCCO[C@H](CN(C)CC2CC2)[C@H](C)CN([C@@H](C)CO)C(=O)c2cc(NC(=O)Nc3ccc4c(c3)OCO4)ccc2O1	AF4-AF9 inh 34.4, RAD52 anneal inh 54.9
C/C(=N/NC(=O)c1ccc(Br)o1)c1cccc(NC(=O)c2ccc(C)o2)c1	none (no result: PGC1a acetyl inh, AF4-AF9 inh, RAD52 anneal inh, ERAP1 inh)
CCOC(=O)C1=C(COC(=O)c2ccco2)NC(=O)NC1CC (stereo not drawn)	AF4-AF9 inh 29
COc1ccccc1-c1cnc2c(c1)C(=O)N([C@@H](C)CO)C[C@@H](C)[C@@H](CN(C)Cc1ccncc1)O2	none
C[C@H](CO)N1C[C@H](C)[C@@H](CN(C)C(=O)C2CC2)Oc2ncc(Br)cc2C1=O	none (no result: RAD54 branch, AF4-AF9 inh, RAD52 anneal inh, ERAP1 inh)
C[C@@H]1CN([C@H](C)CO)C(=O)Cc2cc(NS(=O)(=O)c3ccc(Cl)cc3)ccc2O[C@H]1CN(C)C	none
COCC(=O)Nc1ccc2c(c1)OC[C@@H](C)N(CC1CCCCC1)C[C@@H](C)[C@@H](OC)CN(C)C2=O	none (no result: RAD54 branch, PGC1a acetyl inh, AF4-AF9 inh, RAD52 anneal inh, ERAP1 inh)
COc1cccc2c(N/N=C/c3ccccc3)cc(C)nc12	none
Cc1ncsc1CCOC(=O)c1cccc([N+](=O)[O-])c1	INS-1E GSIS act 42!
Cc1cc2cc(CNC(=O)NC3CCCCC3)ccc2[nH]1	none (no result: AF4-AF9 inh, RAD52 anneal inh, ERAP1 inh)
N#C[C@@H]1[C@H](c2ccccc2-c2cccc(F)c2)[C@H](CO)N1C(=O)C1CCCC1	none (no result: RAD54 branch)
C[C@@H]1CN([C@H](C)CO)C(=O)c2cc(NC(=O)Nc3ccc4c(c3)OCO4)ccc2O[C@@H]1CN(C)S(=O)(=O)c1ccccc1	none
CC(C)NC(=O)C1(C)CN(S(C)(=O)=O)CC(=O)N1CCCN1CCOCC1 (stereo not drawn)	INS-1E GSIS act 44 (no result: RAD54 branch, PGC1a acetyl inh, AF4-AF9 inh)
Cn1c(-c2cccc(Br)c2)cnc1NCc1ccccc1O	AF4-AF9 inh 26
C#CCOCCOCCOCCNc1nc(N2CCN(C(=O)[C@H](CC(N)=O)n3cc(C(N)[C@@H](C)CC)nn3)CC2)nc(N2CCN(C(=O)[C@H](CCCCN)n3cc([C@@H](N)CC(N)=O)nn3)CC2)n1 (stereo partly drawn)	none (no result: PGC1a acetyl inh)
Cc1noc(C)c1S(=O)(=O)N(C)C[C@@H]1OCCCC[C@H](C)Oc2ccc(NS(=O)(=O)c3cccs3)cc2C(=O)N([C@@H](C)CO)C[C@H]1C	RAD52 anneal inh 64
CCOc1ccc(NC(=O)CN(C)C(=O)Cn2cnc3c2c(=O)n(C)c(=O)n3C)cc1OCC	ERAP1 inh 30 (no result: PGC1a acetyl inh)
CCNc1nc(Oc2ccc(C#N)cc2)cc(C(F)(F)F)n1	PGC1a acetyl inh inconclusive, INS-1E GSIS act 105.1 (no result: RAD54 branch)
Cc1cc(-c2nn(-c3ccccc3F)cc2CN2CCC(C(N)=O)CC2)c(C)s1	none (no result: RAD54 branch, PGC1a acetyl inh)
COc1ccc(CN(C)C[C@H]2OCCCC[C@@H](C)Oc3ccc(NS(=O)(=O)c4cn(C)cn4)cc3C(=O)N([C@@H](C)CO)C[C@H]2C)cc1	none
O=C(CSc1ccccn1)Nc1cccc2ccccc12	ERAP1 inh 88 (no result: INS-1E GSIS act)
CCC(=O)N1CC2(CCN(Cc3ccc(Cl)cc3)CC2)c2c([nH]c3cc(OC)ccc23)[C@H]1CO	AF4-AF9 inh 32.2 (no result: RAD54 branch, RAD52 anneal inh, ERAP1 inh)
COc1ccc(NC(=O)N(C)C[C@H]2Oc3ccc(NC(=O)C4CC4)cc3CC(=O)N([C@H](C)CO)C[C@@H]2C)cc1	none
COc1ccccc1NC(=O)N[C@H]1CC[C@@H](CCNC(=O)Cc2ccccn2)O[C@@H]1CO	none
COc1cccc(S(=O)(=O)N[C@H]2CC[C@@H](CCn3cc(-c4ccccn4)nn3)O[C@H]2CO)c1	none
CN(C)CCCNC(=O)[C@@H]1[C@@H](CO)[C@@H]2Cn3c(ccc(-c4ccncc4)c3=O)[C@H]1N2C(=O)C1CC1	none
CC(=O)c1ccc(OCC(=O)Nc2ccc(N3CCCCC3)cc2)cc1	AF4-AF9 inh 26
C=C1C(=O)[C@]23C[C@H]1CC[C@H]2[C@]1(C)[C@@H](OC(C)=O)CC[C@@](C)(C(=O)O)[C@H]1C[C@@H]3O	INS-1E GSIS act 84 (no result: ERAP1 inh)
COc1ccccc1CN1C[C@H](C)[C@H](OC)CN(C)C(=O)c2cc(NC(C)=O)ccc2OC[C@H]1C	none (no result: ERAP1 inh)
CCN(C(=O)c1cc2c(=O)n3cccc(C)c3nc2n1CCCOC)C1CCCCC1	ERAP1 inh 50
CC(=O)OC[C@]12CC[C@H]3[C@@](C)(CC[C@H]4C(C)(C)CCC[C@]34C)[C@@H]1CC(C1=CC(=O)OC1O)O2 (stereo partly drawn)	PGC1a acetyl inh 87 (no result: INS-1E GSIS act)
CC(C)CN(C(=O)COC(=O)/C=C/c1cccs1)c1c(N)n(Cc2ccccc2)c(=O)[nH]c1=O	INS-1E GSIS act 44 (no result: RAD54 branch, PGC1a acetyl inh)
CCN1[C@@H]2c3ccc(C4=CCCC4)c(=O)n3C[C@@H]2[C@@H](CO)[C@@H]1C(=O)NCCCN(C)C	none (no result: RAD54 branch, PGC1a acetyl inh)
